Shown are actives, neighbours in structure and some others; about 3.4% of the full set was active somewhere.
Tau fluor counter = counter-screen for tau fibril formation inhibitors; tau K18 P301L Alexa594 fluorescence, heparin fibrillization; Potency, µM (highest dose often 57.7 µM), without a hit: at the top dose activity change, negative = decrease; 0.93% of 280,000 active; note: nearly all actives have a fitted effect of over 55% in size
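Human tau K18 P301L (15 uM unlabeled, 0.24 uM Alexa 594-labeled) in 100 mM sodium acetate pH 7 with 20 uM heparin, 6 hr at 37 C. ThT 30 uM added, 1 hr ambient; Alexa 594 FP and total fluorescence read at 555/632 nm.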
JMJD2E inh = JMJD2E (human) inhibition. B2RXH2. JMJD2E catalytic domain, FDH-coupled NADH fluorescence (FDH is formaldehyde dehydrogenase). 1.6% of 230,000 active. Potency, µM (top dose mostly 57.1 µM), for inactives: at the highest dose activity change, negative = inhibition, actives largely listed as inhibitors; active = well fitted inhibition curve with a large enough effect, not every such curve was filed as active; inconclusive = small, poorly fitted or top-dose-only effect, or another doubt; inactive = no such curve, though single readings can be large or run the other way;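 note: 0% = wells with enzyme and -100% = buffer wells without enzyme; nearly all actives have a fitted effect of over 50% in size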
Tau fibril ThT = blocks human tau fibril formation measured by thioflavin T. AID 1460. recombinant tau K18 P301L (four-repeat tau fragment), heparin-induced fibrillization, ThT fluorescence. 2.1% of 270,000 active. Potency, µM (doses to about 57.4 µM), inactives show top-dose activity, negative = inhibition, most hits filed as inhibitors. P10636; note: nearly all actives have a fitted effect of over 55% in size
Target sequence (P10636 561-689 P618L limits assumed): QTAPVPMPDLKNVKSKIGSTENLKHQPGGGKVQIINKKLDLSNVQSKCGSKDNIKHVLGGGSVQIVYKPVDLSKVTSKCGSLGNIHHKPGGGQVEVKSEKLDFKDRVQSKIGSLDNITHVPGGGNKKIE
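Recombinant human tau K18 fragment […] carrying P301L, 15 uM unlabeled plus 0.24 uM Alexa 594-labeled, was fibrillized with 20 uM heparin in 100 mM sodium acetate pH 7 for 6 hr at 37 C; 30 uM ThT fluorescence read after 1 hr.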
Tau fibril FP = blocks human tau fibril formation measured by polarization; P10636; K18 P301L tau heparin fibrillization, Alexa594 FP, 6 h; Potency, µM (doses to about 57.7 µM), inactives show at the highest dose activity, negative = inhibition, actives largely listed as inhibitors; 0.39% of 280,000 active; AID 1468; note: nearly all actives have a fitted effect of over 55% in size
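Recombinant K18 P301L […], labeled with Alexa 594 at 0.24 uM over 15 uM unlabeled; heparin inducer 20 uM final; 37 C, 6 hr; FP endpoint.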
RGS12 GoLoco inh = blocks human Gai1 binding to RGS12 GoLoco peptide, red readout. AID 880. Potency, µM (titrated, usually from 61.6 µM), for inactives: at the top dose activity, negative = inhibition, most hits filed as inhibitors. 0.44% of 230,000 active. Gai1:RGS12 GoLoco peptide FP, rhodamine, 10 min. P63096; active = well fitted inhibition curve with a large enough effect, not every such curve was filed as active; inactive = no such curve, though single readings can be large or run the other way; note: nearly all actives have a fitted effect of over 30% in size
Target sequence (P63096 whole entry, looked up): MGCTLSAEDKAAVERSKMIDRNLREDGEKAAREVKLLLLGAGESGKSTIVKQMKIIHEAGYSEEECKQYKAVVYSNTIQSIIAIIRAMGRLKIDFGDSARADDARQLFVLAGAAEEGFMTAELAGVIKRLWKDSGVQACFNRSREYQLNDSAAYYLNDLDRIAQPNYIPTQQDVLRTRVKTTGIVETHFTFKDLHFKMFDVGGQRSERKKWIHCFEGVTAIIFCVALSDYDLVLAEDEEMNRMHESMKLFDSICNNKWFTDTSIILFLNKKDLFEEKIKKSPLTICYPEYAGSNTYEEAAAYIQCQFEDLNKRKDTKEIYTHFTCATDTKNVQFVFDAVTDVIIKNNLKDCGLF
Numbers without * were called inactive; ? = inconclusive; . = no result shown; ! = a repeat was not active; [ ] = dose if it differs, or a comment. Unless noted, calls come from the whole dose curve; as a rule, active = well fitted curve in the direction sought with a large enough effect; inconclusive = small, poorly fitted or top-dose-only effect, or another doubt; inactive = no such curve, though single readings can be large; an effect the other way counts as inactive or inconclusive. Unless noted, % is set by controls: 0 for no effect and ±100 for the full control effect; potency is the fitted concentration of half-maximal effect.

SMILES | Tau fluor counter | JMJD2E inh | Tau fibril ThT | Tau fibril FP | RGS12 GoLoco inh
Clc1ccc(Cn2c(/C=C/c3ccco3)nc3ccccc32)cc1 | -8% | ? | ? | -2% | 61%
CC(=O)c1ccc(NC(=O)CC2Nc3cccc4cccc(c34)NC2=O)cc1 (stereo not drawn) | 25µM*[quencher] | ? | 14µM* | ? | 1%
COc1ccc2c(c1)CCc1sc(NC(=O)c3ccc(Cl)cc3)nc1-2 | 8.9µM*[quencher] | . | 11µM* | ? | .
CCOc1ccc(NC(=O)/C=C\C(=O)N(c2ccc(C(C)C)cc2)C(C(=O)NCc2ccco2)c2ccc(F)cc2)cc1 (stereo not drawn) | -29% | . | ? | 0% | .
CCOC(=O)c1cnc2ccccc2c1Nc1ccc(C(=O)O)cc1 | -5% | 11% | -2% | 8% | 15%
C(=N\Nc1nc2ccccc2s1)/c1cccs1 | 14µM*[quencher] | -7% | 14µM* | ? | 0%
CC(C)c1cc(C(=O)NC(C)c2ccccc2)no1 (stereo not drawn) | -9% | . | -6% | -3% | .
CCn1c(CSc2n[nH]c(N)n2)nc2cc(C(=O)O)ccc21 | 9% | -11% | -2% | -4% | 3.5µM*
CN(C)c1nc(-c2ccc([N+](=O)[O-])cc2)cs1 | ? | 7% | 13µM* | 10% | -3%
Cc1cc(/C=C2\SC(=S)NC2=O)c(C)n1-c1ccccc1 | ? | -25% | 7.1µM* | ? | 77%
COc1cccc(CNCCO)c1OCc1ccc(Cl)cc1 | -2% | 3% | -3% | 0% | 7%
COc1cc(/C=N/NC(=O)c2cccc([N+](=O)[O-])c2)cc(OC)c1O | -19% | 4% | ? | 4% | 3%
COc1ccc(/C=N/NC(=O)CSc2nnc(C)n2-c2ccccc2)c(OC)c1OC | -5% | 4% | -11% | 6% | 6%
CC1(OC(=O)CCc2ccccc2)C(=O)C=C2C=C(c3ccc(C#N)cc3)OC=C2C1=O (stereo not drawn) | -13% | -10% | ? | 7% | 63%
Cc1nc(NC(=O)CC(C)C)sc1-c1csc(Nc2ccc(Cl)cc2Cl)n1 | 22µM*[quencher] | -26% | ? | 9% | 36%
CCOC(=O)C[N+](C)(C)CCOC1CC2CCC1(C)C2(C)C (stereo not drawn) | -5% | 18µM* | -10% | 2% | 12%
COc1ccc(NC(=O)N2CCc3c(sc4c3CCCC4)C2c2ccc(F)cc2)cc1 (stereo not drawn) | -15% | . | -4% | 2% | .
CSc1ccc(C2NC(=O)c3c(sc4c3CCN(C)C4)N2)cc1 (stereo not drawn) | -8% | -3% | -5% | 1% | 147%
CCCOc1ccc(-c2nn(-c3ccccc3)cc2/C=C2\SC(N)=NC2=O)cc1 | -26% | ? | 8% | -14% | 2%
NC1=NC(=O)/C(=C\c2ccc(O)c([N+](=O)[O-])c2)S1 | -5% | 9% | ? | 8% | -7%
N#CC1(C#N)COC23CCCCC2C1(C#N)C(=N)O3 (stereo not drawn) | 2% | ? | 2% | 3% | 0.89µM*
CCCC(=O)N1CCN(c2ccc(NC(=O)c3ccc([N+](=O)[O-])o3)cc2Cl)CC1 | -27% | -9% | 13µM* | ? | 9%
Cc1ccc(CNC(=O)CCc2nnc3n(C)c(=O)c4sccc4n23)cc1 | -6% | . | -3% | -7% | .
N#C/C(=C/c1ccccc1Cl)c1nc(-c2cc3ccccc3oc2=O)cs1 | -14% | . | -2% | -11% | .
CC1(C)CCC2=C(O1)c1ccccc1C(=O)C2=O | -24% | 3.5µM*! | 13µM* | ? | -4%
SMILES | Tau fluor counter | JMJD2E inh | Tau fibril ThT | Tau fibril FP | RGS12 GoLoco inh
O=C(O)CC/C(=N\Nc1ccc([N+](=O)[O-])cc1)c1ccccc1 | ? | -1% | 7.9µM* | 15% | 23%
O=C1C=C(Nc2ccc(O)cc2)C(=O)c2ccccc21 | 16µM*[quencher] | 3% | 13µM* | ? | 5%
CCC(CO)Nc1ccc(-c2nn(C)c(=O)c3ccccc23)cc1[N+](=O)[O-] (stereo not drawn) | -20% | 1% | 25µM* | 10% | 2%
COc1cccc(/C=N/NC(=O)CCn2c3ccccc3c3ccccc32)c1 | -18% | ? | 3% | ? | -1%
CCCCNc1cc(N2CCN(C3CCCCC3)CC2)c2noc3c2c1C(=O)c1ccccc1-3 | ? | . | 16µM* | 7% | .
Cc1[nH]c2ccccc2c1/C=N/Nc1nc(Nc2ccccc2)nc(N2CCOCC2)n1 | 22µM*[quencher] | -2% | ? | ? | -2%
O=C(Nc1ccc(Cl)c(Cl)c1)C1=Cc2ccccc2OC1 | ? | ? | ? | 16µM* | -7%
Cc1noc(C)c1S(=O)(=O)N1CCCC(C(=O)Nc2ccc(C(C)C)cc2)C1 (stereo not drawn) | -21% | . | 1% | -2% | .
CN(C)c1ccc(/C=C2/C(=O)N(c3ccc([N+](=O)[O-])cc3)N=C2N2CCOCC2)cc1 | ? | -5% | 16µM* | -6% | 3%
COCCCN1C(=O)/C(=C/c2ccc(CNS(=O)(=O)c3ccccc3)o2)C(C(=O)OC)=C1C | -19% | ? | 14µM* | ? | 4%
Cc1cccc(NC(=O)Cn2c(=O)c3cccn3c3ccccc32)c1C | ? | . | -10% | 18µM* | .
CCOC(=O)c1ccc(CN(Cc2ccccc2C)S(=O)(=O)c2ccc(F)c(C)c2)cc1 | -13% | . | -4% | -3% | .
CN(C)CCNc1nc2sc3c(c2c(=O)n1CCc1ccccc1)CCCCC3 | 13µM*[quencher] | -10% | ? | ? | 2%
CC(C)OCCCNC(=O)c1cc2c(-c3ccc(Cl)cc3)nn(C)c2s1 | -12% | . | -3% | 0% | .
Cc1cc(F)ccc1Nc1nc2ccc(Cl)cc2n2cnnc12 | -23% | . | -5% | -15% | .
CCc1ccc(CNC(=O)CSc2cc(=O)n(C)c3ccc(Cl)cc23)cc1 | -20% | . | -12% | 0% | .

Screening data as filed in PubChem BioAssay.
